# Measured values as given in article PMC7862700, “An all-to-all approach to the identification of sequence-specific readers for epigenetic DNA modifications on cytosine”.
# How the values were obtained:
# Experiment in all cases: DAPPL (digital affinity profiling via proximity ligation, sequencing); 10 mM Tris-HCl pH 7.5, 50 mM NaCl, 1 mM DTT, 4% glycerol, room temperature, 30 min; GST-TFs on glutathione beads, 16-mer random dsDNA library, 0.1% formaldehyde crosslink after washing; high values mean tight binding
# FLI1 = target: T1, FLI1 (Homo sapiens, UniProt Q01543 1-452); conditions: protein: recombinant; tags: N-terminal GST; dsDNA, one strand shown
# T1 sequence: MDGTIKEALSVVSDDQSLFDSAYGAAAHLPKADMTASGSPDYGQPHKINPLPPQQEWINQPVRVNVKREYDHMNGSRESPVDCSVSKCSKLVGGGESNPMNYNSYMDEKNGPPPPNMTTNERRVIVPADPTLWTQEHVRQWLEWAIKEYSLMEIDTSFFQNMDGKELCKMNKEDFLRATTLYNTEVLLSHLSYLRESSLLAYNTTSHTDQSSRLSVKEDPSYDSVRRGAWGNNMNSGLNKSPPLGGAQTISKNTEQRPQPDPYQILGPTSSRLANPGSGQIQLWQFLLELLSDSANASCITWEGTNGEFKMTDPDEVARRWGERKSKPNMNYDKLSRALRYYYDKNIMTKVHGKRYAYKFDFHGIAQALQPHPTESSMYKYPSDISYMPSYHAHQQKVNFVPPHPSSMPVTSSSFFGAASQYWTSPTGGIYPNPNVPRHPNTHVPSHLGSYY
# Method in brief: (§1)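 Pools of DNA-barcoded human transcription factors, expressed in yeast as GST fusions on glutathione beads and combined with a tag-only sample, were incubated with 200 nmole of a 16-mer random double-stranded DNA library. Incubation took 30 min at room temperature in Tris/NaCl/DTT/glycerol buffer and was followed by washing, 0.1% formaldehyde crosslinking, proximity ligation (BsaI/T4 ligase, 1 h, 37 °C), PCR amplification and sequencing on an Illumina NextSeq500. Binding signal is the ratio of a hexamer's read frequency for a factor to its frequency for the tag-only sample.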
# ELK1 = target: T2, ELK1 (Homo sapiens, UniProt P19419 1-428); conditions: protein: recombinant; tags: N-terminal GST; dsDNA, one strand shown
# T2 sequence: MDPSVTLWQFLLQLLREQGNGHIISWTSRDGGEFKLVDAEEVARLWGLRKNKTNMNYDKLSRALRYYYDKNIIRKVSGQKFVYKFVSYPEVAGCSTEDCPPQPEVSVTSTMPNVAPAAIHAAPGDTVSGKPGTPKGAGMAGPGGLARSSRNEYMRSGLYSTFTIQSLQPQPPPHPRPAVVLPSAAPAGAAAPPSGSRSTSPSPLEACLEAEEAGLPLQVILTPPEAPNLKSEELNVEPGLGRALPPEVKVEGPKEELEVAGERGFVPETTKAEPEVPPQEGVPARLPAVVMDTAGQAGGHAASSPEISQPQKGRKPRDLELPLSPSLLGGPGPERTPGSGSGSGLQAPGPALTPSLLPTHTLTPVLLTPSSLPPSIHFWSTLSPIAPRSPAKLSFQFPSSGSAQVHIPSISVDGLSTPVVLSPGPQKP
# Method in brief: as §1
# GABPA = target: T3, GABPA (Homo sapiens, UniProt Q06546 1-454); conditions: protein: recombinant; tags: N-terminal GST; dsDNA, one strand shown
# T3 sequence: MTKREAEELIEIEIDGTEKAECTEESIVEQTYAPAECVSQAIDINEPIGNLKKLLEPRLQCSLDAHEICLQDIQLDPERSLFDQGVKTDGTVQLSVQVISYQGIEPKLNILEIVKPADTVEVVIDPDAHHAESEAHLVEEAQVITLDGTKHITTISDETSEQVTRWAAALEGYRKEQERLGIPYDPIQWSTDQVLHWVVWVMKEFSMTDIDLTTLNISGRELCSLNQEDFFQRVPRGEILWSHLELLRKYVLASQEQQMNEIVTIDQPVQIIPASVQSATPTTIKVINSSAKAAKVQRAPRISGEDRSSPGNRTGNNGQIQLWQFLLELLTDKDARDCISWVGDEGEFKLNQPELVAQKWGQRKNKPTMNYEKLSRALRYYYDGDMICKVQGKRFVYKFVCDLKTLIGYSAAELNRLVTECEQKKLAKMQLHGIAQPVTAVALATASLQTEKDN
# Method in brief: as §1
# ERG = target: T4, ERG (Homo sapiens, UniProt P11308 1-479); conditions: protein: recombinant; tags: N-terminal GST; dsDNA, one strand shown
# T4 sequence: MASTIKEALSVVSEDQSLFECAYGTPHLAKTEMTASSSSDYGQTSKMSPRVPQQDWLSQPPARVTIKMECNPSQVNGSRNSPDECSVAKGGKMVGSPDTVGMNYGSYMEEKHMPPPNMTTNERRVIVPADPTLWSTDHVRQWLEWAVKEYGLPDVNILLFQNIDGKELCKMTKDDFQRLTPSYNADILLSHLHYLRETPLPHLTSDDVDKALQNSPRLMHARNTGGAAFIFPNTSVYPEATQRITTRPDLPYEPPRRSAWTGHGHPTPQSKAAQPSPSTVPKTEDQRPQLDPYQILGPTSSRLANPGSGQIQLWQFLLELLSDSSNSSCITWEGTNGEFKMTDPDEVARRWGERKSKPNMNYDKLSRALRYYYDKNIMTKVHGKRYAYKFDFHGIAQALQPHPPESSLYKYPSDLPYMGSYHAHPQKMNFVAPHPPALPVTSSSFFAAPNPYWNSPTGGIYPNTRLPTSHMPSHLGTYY
# Method in brief: as §1
# ELF1 = ELF1 (Homo sapiens, UniProt P32519 1-619); conditions: protein: recombinant; tags: N-terminal GST; dsDNA, one strand shown
# Chain of ELF1 (P32519 whole entry): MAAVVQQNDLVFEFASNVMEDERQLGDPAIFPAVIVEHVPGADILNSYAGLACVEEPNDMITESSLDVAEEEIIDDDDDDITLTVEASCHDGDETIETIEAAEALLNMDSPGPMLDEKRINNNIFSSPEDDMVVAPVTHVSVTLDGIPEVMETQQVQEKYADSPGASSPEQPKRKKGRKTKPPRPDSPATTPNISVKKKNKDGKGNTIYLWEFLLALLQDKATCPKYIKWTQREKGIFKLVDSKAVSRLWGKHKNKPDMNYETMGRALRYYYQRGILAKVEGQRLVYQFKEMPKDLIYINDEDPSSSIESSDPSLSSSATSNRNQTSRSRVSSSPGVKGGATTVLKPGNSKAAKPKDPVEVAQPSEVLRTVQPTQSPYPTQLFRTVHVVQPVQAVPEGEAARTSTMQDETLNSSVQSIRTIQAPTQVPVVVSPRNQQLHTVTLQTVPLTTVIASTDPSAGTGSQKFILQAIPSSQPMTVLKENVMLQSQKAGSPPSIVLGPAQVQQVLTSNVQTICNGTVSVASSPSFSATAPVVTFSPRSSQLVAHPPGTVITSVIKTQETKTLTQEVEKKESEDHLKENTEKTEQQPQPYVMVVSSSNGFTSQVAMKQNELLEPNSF
# Method in brief: as §1
# EHF = target: T5, EHF (Homo sapiens, UniProt Q9NZC4 1-300); conditions: protein: recombinant; tags: N-terminal GST; dsDNA, one strand shown
# T5 sequence: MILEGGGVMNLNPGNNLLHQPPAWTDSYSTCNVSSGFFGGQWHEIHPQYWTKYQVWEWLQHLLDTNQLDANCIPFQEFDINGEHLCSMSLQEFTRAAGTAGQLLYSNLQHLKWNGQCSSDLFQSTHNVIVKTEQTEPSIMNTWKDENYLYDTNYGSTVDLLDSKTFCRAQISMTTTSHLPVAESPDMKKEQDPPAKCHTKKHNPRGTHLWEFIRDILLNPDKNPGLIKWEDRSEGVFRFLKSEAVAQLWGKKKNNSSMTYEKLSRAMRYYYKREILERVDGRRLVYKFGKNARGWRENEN
# Method in brief: as §1
# SPI1 = SPI1 (Homo sapiens, UniProt P17947 1-270); conditions: protein: recombinant; tags: N-terminal GST; dsDNA, one strand shown
# Method in brief: as §1
# SPIB = SPIB (Homo sapiens, UniProt Q01892 1-262); conditions: protein: recombinant; tags: N-terminal GST; dsDNA, one strand shown
# Chain of SPIB (Q01892 whole entry): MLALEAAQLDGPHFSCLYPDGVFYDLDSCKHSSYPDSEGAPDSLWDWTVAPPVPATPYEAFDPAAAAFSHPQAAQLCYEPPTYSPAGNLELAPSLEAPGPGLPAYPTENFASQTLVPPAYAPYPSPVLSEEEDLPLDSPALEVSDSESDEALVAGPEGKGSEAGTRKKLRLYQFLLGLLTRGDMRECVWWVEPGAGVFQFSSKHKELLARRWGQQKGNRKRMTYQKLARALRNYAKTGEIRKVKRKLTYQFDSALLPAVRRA
# Method in brief: as §1
# ELK3 = target: T6, ELK3 (Homo sapiens, UniProt P41970 1-407); conditions: protein: recombinant; tags: N-terminal GST; dsDNA, one strand shown
# T6 sequence: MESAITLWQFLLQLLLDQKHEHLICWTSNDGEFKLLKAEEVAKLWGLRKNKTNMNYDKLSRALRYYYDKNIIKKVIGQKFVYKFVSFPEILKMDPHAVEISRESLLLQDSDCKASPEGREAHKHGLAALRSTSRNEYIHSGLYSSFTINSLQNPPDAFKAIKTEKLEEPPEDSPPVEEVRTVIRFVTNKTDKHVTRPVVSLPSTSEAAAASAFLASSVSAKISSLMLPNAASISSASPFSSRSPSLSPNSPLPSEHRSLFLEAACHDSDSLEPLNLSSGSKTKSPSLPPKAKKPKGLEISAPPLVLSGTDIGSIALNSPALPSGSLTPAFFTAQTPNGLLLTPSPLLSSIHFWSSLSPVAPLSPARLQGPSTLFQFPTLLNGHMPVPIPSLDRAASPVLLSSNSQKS
# Method in brief: as §1
# FEV = target: T7, FEV (Homo sapiens, UniProt Q99581 1-238); conditions: protein: recombinant; tags: N-terminal GST; dsDNA, one strand shown
# T7 sequence: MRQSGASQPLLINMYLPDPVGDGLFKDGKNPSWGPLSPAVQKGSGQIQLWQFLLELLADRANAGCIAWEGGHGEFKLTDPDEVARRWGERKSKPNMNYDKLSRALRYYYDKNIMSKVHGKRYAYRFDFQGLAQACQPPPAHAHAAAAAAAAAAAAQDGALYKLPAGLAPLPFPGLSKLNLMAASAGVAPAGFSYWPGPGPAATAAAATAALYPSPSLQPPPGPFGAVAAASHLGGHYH
# Method in brief: as §1
# ETV5 = ETV5 (Homo sapiens, UniProt P41161 1-510); conditions: protein: recombinant; tags: N-terminal GST; dsDNA, one strand shown
# Chain of ETV5 (P41161 whole entry): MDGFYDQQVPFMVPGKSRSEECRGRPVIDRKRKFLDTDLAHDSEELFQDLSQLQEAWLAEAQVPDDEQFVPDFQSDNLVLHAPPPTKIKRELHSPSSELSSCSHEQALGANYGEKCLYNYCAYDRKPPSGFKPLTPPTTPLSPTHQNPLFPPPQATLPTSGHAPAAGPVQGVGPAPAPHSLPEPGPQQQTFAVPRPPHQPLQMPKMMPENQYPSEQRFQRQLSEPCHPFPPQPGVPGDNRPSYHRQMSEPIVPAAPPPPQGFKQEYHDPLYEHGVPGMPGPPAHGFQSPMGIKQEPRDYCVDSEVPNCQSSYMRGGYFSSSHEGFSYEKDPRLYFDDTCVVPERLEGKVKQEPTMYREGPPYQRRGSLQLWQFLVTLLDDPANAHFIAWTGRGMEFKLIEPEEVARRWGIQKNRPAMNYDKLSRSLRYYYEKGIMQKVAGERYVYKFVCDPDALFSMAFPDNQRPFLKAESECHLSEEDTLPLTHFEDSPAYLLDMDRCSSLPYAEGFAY
# Method in brief: as §1
# HSF1 = HSF1 (Homo sapiens, UniProt Q00613 1-529); conditions: protein: recombinant; tags: N-terminal GST; chain copies: 3; dsDNA, one strand shown
# Chain of HSF1 (Q00613 whole entry): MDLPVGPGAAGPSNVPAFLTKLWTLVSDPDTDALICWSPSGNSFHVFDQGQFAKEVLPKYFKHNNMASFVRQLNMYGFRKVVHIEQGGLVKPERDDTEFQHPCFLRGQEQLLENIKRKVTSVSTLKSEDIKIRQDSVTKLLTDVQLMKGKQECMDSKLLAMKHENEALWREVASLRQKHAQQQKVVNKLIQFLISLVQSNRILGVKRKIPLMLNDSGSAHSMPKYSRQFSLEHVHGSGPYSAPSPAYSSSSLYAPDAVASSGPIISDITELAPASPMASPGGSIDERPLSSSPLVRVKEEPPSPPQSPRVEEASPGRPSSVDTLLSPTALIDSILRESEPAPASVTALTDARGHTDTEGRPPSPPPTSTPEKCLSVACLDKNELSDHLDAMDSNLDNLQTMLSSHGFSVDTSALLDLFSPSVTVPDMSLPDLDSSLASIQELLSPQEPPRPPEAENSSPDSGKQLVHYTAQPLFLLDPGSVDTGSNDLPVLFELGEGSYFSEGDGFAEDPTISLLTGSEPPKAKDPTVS
# Method in brief: as §1
# SPIC = target: T8, SPIC (Homo sapiens, UniProt Q8N5J4 1-248); conditions: protein: recombinant; tags: N-terminal GST; dsDNA, one strand shown
# T8 sequence: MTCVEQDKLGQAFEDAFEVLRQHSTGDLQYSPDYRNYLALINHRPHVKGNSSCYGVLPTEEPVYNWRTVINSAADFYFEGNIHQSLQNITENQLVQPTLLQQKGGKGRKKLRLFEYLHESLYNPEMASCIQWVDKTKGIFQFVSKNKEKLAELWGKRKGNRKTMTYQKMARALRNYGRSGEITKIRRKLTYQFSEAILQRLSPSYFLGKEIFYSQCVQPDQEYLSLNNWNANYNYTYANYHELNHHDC
# Method in brief: as §1
# ELF4 = ELF4 (Homo sapiens, UniProt Q99607 1-663); conditions: protein: recombinant; tags: N-terminal GST; dsDNA, one strand shown
# Chain of ELF4 (Q99607 whole entry): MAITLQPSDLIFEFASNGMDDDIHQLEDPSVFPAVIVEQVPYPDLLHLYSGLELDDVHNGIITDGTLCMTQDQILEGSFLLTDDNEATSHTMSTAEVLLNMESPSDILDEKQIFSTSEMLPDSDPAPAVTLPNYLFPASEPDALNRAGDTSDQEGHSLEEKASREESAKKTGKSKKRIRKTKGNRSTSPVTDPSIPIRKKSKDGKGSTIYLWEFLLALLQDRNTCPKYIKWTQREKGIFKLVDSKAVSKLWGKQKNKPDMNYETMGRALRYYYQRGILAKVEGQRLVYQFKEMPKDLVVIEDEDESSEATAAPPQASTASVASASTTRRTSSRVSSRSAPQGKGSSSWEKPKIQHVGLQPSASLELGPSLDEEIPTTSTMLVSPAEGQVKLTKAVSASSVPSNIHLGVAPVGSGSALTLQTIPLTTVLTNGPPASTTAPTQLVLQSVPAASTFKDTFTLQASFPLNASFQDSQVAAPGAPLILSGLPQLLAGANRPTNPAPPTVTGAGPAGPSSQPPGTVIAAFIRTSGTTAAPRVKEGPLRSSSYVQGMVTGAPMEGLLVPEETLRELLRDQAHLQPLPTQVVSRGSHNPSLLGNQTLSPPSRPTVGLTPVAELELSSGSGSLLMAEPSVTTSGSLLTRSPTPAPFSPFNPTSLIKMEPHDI
# Method in brief: as §1
# ELK4 = target: T9, ELK4 (Homo sapiens, UniProt P28324-2 1-405); conditions: protein: recombinant; tags: N-terminal GST; dsDNA, one strand shown
# T9 sequence: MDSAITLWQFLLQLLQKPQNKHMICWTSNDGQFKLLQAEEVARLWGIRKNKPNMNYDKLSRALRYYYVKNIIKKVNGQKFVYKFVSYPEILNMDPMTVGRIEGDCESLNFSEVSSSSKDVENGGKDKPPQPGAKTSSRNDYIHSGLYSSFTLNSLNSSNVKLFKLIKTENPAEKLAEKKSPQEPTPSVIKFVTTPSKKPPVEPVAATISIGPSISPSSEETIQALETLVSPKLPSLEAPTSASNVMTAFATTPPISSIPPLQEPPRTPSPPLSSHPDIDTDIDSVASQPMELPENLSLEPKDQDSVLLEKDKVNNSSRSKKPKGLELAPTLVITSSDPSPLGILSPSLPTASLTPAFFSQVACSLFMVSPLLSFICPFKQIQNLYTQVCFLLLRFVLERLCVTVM
# Method in brief: as §1
# ETV2 = target: T10, ETV2 (Homo sapiens, UniProt O00321 1-342); conditions: protein: recombinant; tags: N-terminal GST; dsDNA, one strand shown
# T10 sequence: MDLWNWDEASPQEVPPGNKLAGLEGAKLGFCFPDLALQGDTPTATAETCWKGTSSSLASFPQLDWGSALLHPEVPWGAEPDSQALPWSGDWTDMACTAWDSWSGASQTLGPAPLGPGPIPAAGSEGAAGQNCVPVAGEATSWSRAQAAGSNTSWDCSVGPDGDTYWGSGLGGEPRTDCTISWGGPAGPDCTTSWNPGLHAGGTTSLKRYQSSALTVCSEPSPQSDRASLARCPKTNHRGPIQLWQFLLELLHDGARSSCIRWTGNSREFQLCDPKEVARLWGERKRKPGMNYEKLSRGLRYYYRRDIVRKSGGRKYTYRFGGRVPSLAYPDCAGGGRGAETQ
# Method in brief: as §1
# ELF3 = target: T11, ELF3 (Homo sapiens, UniProt P78545 1-371); conditions: protein: recombinant; tags: N-terminal GST; dsDNA, one strand shown
# T11 sequence: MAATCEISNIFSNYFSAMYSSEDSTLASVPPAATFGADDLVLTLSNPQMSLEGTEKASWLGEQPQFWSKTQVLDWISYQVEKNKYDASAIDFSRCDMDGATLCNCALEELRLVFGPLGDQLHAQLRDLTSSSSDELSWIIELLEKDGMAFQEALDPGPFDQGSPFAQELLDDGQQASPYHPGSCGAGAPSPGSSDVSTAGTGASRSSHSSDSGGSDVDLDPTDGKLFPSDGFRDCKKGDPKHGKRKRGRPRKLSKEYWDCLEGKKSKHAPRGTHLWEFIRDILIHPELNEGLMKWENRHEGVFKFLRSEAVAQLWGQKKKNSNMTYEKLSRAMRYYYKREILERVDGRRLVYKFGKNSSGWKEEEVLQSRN
# Method in brief: as §1
# CRX = CRX (Homo sapiens, UniProt O43186 1-299); conditions: protein: recombinant; tags: N-terminal GST; dsDNA, one strand shown
# Chain of CRX (O43186 whole entry): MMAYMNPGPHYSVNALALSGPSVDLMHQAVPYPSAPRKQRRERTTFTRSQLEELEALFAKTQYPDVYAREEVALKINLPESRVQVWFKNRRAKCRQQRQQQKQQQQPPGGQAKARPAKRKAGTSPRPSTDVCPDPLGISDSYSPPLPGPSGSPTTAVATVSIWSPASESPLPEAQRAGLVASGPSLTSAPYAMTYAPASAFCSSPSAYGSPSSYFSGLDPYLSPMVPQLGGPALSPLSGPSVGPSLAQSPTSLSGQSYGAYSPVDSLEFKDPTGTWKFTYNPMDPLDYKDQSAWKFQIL
# Method in brief: as §1
# ETV1 = ETV1 (Homo sapiens, UniProt P50549 1-477); conditions: protein: recombinant; tags: N-terminal GST; dsDNA, one strand shown
# Chain of ETV1 (P50549 whole entry): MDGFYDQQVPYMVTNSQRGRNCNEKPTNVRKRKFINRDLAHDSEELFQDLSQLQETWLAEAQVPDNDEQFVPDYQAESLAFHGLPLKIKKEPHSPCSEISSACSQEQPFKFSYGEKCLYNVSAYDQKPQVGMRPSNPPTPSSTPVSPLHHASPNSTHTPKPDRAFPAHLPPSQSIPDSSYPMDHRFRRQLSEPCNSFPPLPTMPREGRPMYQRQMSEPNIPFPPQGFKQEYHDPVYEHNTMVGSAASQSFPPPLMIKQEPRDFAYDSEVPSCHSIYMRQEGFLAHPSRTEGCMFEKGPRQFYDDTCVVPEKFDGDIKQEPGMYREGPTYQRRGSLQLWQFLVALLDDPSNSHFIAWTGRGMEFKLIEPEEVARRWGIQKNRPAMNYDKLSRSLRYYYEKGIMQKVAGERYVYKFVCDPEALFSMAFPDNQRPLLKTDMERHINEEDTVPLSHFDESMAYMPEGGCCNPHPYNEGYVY
# Method in brief: as §1
sequence,measurement,setting,value
ATTAAC,binding signal,FLI1,"1.29 fold enrichment (6-mer frequency, TF over GST control)"
same,binding signal,ELK1,"1.16 fold enrichment (6-mer frequency, TF over GST control)"
same,binding signal,GABPA,"1.22 fold enrichment (6-mer frequency, TF over GST control)"
same,binding signal,ERG,"1.21 fold enrichment (6-mer frequency, TF over GST control)"
same,binding signal,ELF1,"1.32 fold enrichment (6-mer frequency, TF over GST control)"
same,binding signal,EHF,"1.16 fold enrichment (6-mer frequency, TF over GST control)"
same,binding signal,SPI1,"1.18 fold enrichment (6-mer frequency, TF over GST control)"
same,binding signal,SPIB,"1.24 fold enrichment (6-mer frequency, TF over GST control)"
same,binding signal,ELK3,"1.26 fold enrichment (6-mer frequency, TF over GST control)"
same,binding signal,FEV,"1.27 fold enrichment (6-mer frequency, TF over GST control)"
same,binding signal,ETV5,"1.27 fold enrichment (6-mer frequency, TF over GST control)"
same,binding signal,HSF1,"2.07 fold enrichment (6-mer frequency, TF over GST control)"
same,binding signal,SPIC,"1.3 fold enrichment (6-mer frequency, TF over GST control)"
same,binding signal,ELF4,"1.3 fold enrichment (6-mer frequency, TF over GST control)"
same,binding signal,ELK4,"1.25 fold enrichment (6-mer frequency, TF over GST control)"
same,binding signal,ETV2,"1.21 fold enrichment (6-mer frequency, TF over GST control)"
same,binding signal,ELF3,"1.29 fold enrichment (6-mer frequency, TF over GST control)"
same,binding signal,CRX,"3.36 fold enrichment (6-mer frequency, TF over GST control)"
same,binding signal,ETV1,"1.27 fold enrichment (6-mer frequency, TF over GST control)"
